Source: PubChem BioAssay
Sampled rows, rich in hits. Any-hit rate of the full collection: about 5.6%.
PfG6PD inh: PfG6PD (Plasmodium falciparum) enzyme inhibition. PfGluPho enzyme, NADPH resazurin-diaphorase fluorescence. inhibition, % at 20 µM. 350,000 tested, 0.78% active;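 active means inhibition reaching at least a set limit at 20 µM in the primary screen, cut at about 59% in these data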;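 further: 0% = DMSO wells with substrate and 100% = DMSO wells lacking glucose-6-phosphate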
M18AAP inhibitor: PfM18AAP enzyme inhibition. recombinant PfM18AAP, H-Glu-NHMec fluorogenic cleavage. inhibition, % at 7.35 µM. 290,000 tested, 1.2% active. AID 1822;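 active means inhibition above the campaign mean inhibition over all tested compounds plus 3 SD, cut at about 28% in these data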;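 further: 0% = plate median of test compound wells and 100% = 2 mM ZnCl2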
ALR H2O2 inh: human ALR oxidase inhibition via reduced H2O2. purified ALR, DTT oxidation, H2O2 HRP-luminol luminescence. 290,000 tested, 3.8% active. inhibition, % (concentration not given with the values). AID 485317;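 active means mean replicate inhibition above about 79%, with every replicate also reaching it, limit read from the data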
Target sequence (P55789 whole entry, looked up): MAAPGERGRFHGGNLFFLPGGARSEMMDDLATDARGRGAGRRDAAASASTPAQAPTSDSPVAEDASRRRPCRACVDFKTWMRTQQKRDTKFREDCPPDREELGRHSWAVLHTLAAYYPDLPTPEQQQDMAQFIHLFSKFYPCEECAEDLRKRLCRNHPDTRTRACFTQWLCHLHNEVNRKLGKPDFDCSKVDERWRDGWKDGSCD
PHOSPHO1 inh: inhibitors of human PHOSPHO1 phosphatase. AID 1565. Q8TCT1. inhibition, % at 13.3 µM. 290,000 tested, 1.1% active. recombinant PHOSPHO1, absorbance phosphatase assay; in the data active means inhibition above about 60%
Target sequence (Q8TCT1 whole entry, looked up): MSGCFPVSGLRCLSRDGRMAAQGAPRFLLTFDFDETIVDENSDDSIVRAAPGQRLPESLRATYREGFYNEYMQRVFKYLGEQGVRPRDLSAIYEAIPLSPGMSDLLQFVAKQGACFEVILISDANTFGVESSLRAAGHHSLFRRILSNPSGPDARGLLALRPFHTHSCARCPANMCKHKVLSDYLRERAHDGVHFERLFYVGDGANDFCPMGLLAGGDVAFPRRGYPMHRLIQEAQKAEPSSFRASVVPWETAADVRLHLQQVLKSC
Cardio protect: protects H9c2 cardiomyocytes from peroxide injury; H2O2 injury protection, ATPLite, 2 h; protection from H2O2 cell death, % at 20 µM; 360,000 tested, 0.63% active;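 active means compounds giving at least 50% protection of heart cells from peroxide-induced death in the single-dose screen, raw or plate-pattern-corrected value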;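 further: 0% = DMSO wells with peroxide and 100% = DMSO wells without peroxide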
Active calls of the source: *; . = not tested or not shown.

SMILES | PfG6PD inh | M18AAP inhibitor | ALR H2O2 inh | PHOSPHO1 inh | Cardio protect
Cc1ccc2[nH]cc(CCNC(=O)c3cccnc3)c2c1 | 48 | -5 | 96* | 20 | -3
Cc1c(Cc2ccccc2)sc(N)c1C(N)=O | . | 42* | 11 | 48 | .
CCOc1ccc(NC2CCCCC2NS(=O)(=O)c2ccccc2)cc1 (configuration not stated) | 11 | 0 | 92* | 40 | 0
CC1(C(=O)Nc2ccc3c(c2)OCO3)CCN1C(=O)CC1CC1 (configuration not stated) | . | . | . | . | 7
Cc1ccc(N=C(NO)c2nonc2N)cc1 | -3 | 3 | 92* | 8 | -1
NNC(=O)c1cc(-c2ccccc2)sc1N | 8 | 15 | 97* | 6 | 11
COc1ccc(CNCCCn2cnc(C(=O)Nc3ccc(C)c(C)c3)n2)cc1 | 7 | . | . | . | -2
O=C(NCCCO)C(=O)NCC(c1ccc2c(c1)OCO2)N1CCN(c2ccc(F)cc2)CC1 (configuration not stated) | 4 | 0 | 35 | 22 | -3
CCc1nnc(NS(=O)(=O)c2ccc(NC(=S)NC(=O)c3ccc(F)cc3)cc2)s1 | -23 | 8 | 51 | -6 | 3
COC(=O)Nc1ccc(N2CCOCC2)c(S(=O)(=O)N2CCOCC2)c1 | 33 | -9 | -8 | 8 | 3
COC(=O)c1ccccc1NC(=O)Oc1ccc(C(C)C)cc1 | 1 | 0 | 92* | 36 | -14
COc1ccccc1N1CCN(C(=O)C2CCN(C(=O)c3ccc(C(C)(C)C)cc3)CC2)CC1 | 19 | 5 | -3 | 33 | -7
Cc1ccc(S(=O)(=O)N(C)S(=O)(=O)c2ccc(C#N)cc2)cc1 | . | 3 | -6 | 40 | .
Cn1c(SCC(=O)Nc2cc(=O)n(C)c(=O)n2C)nnc1C12CC3CC(CC(C3)C1)C2 | . | . | . | 61* | .
S=c1[nH]c2ccc(Cl)cc2s1 | -1 | 13 | 99* | 42 | -10
CCC(CO)Oc1cc(NCc2ccc(O)cc2)c2ncn(C(C)C)c2c1 (configuration not stated) | 14 | . | 99* | . | -2
CC(=O)c1cccc(-c2cnc3c(NC=O)cc(-c4ccccc4)cn23)c1 | . | . | . | . | 30
Oc1c(C(c2ccccc2Cl)N2CCCC2)ccc2cccnc12 (configuration not stated) | -4 | 5 | 59 | 1 | 10
CCOc1ccc(N2C(=O)CSC23CCCCC3)cc1 | -5 | -6 | 24 | 12 | 2
Cc1[nH]n(-c2ccccc2)c(=O)c1N=O | 6 | -8 | 3 | 1 | -18
COc1ccccc1N1CCN(/N=C/c2cccc(OC)c2O)CC1 | 3 | 6 | 93* | 32 | -5
COc1ccc(/C=C2\SC(=S)N(CCC(=O)NC3CCCC3)C2=O)cc1OC | -1 | -5 | -5 | 42 | -2
N=c1c[n+](-c2ccc(Cl)cc2)[n-]o1 | 2 | 2 | -13 | 93* | -9
CCCNC(=O)CS(=O)Cc1nc(-c2ccc(OC)cc2)oc1C (configuration not stated) | -4 | -4 | 99* | 15 | 3
CC1(Oc2cccc(C#N)c2)CCN(Cc2csc3ccccc23)C1 (configuration not stated) | . | . | . | . | -3
SMILES | PfG6PD inh | M18AAP inhibitor | ALR H2O2 inh | PHOSPHO1 inh | Cardio protect
S=c1[nH]nc(COc2ccc(Cl)cc2)n1Cc1ccco1 | 20 | 12 | 23 | 36 | -1
Cc1cc(C)nc(N/N=C/c2cc3c(cc2[N+](=O)[O-])OCO3)n1 | -13 | 3 | -2 | 4 | 33
N=C(N)SCc1ccc(Cl)cc1Cl | 5 | -3 | 99* | -5 | -24
COc1cc(/C=N/NC(=O)c2cccc(S(=O)(=O)N3CCCC3)c2)ccc1O | 23 | . | 99* | . | 2
CCCc1cc(N2CCN(C(=O)c3ccco3)CC2)n2c(nc3ccccc32)c1C#N | 29 | 4 | -10 | 24 | 55*
Cc1cc(NS(=O)(=O)c2ccc(Nc3nc(-c4sc(C)nc4C)cs3)cc2)no1 | . | 0 | . | 22 | .
Cc1ccc2nc(NC(=O)CSc3nc(=O)n(CCN(C)C)c4c3CCCC4)sc2c1 | 17 | . | 98* | . | -12
O=C(O)CN1C(=O)C2C3CC(C2C1=O)C1C(c2ccc(F)cc2)c2sc(=O)[nH]c2SC31 (configuration not stated) | -1 | 20 | 10 | 16 | -2
CCC1CN(S(=O)(=O)c2ccc3c(c2)NC(=O)CC(=O)N3)c2cc(Cl)ccc2O1 (configuration not stated) | 19 | 4 | 29 | 7 | 66*
Cn1cc(S(=O)(=O)N2CCc3ccccc32)cc1C(=O)NC(C)(C)C | 31 | 3 | 15 | 44 | -25
O=C(Nc1cc(Cl)ccc1N1CCCC1)C1=NN(c2ccccc2)C(=O)CC1 | -12 | 7 | -9 | 22 | -9
Cc1nnc(NC(=O)CSc2ccc(-c3ccco3)nn2)s1 | -6 | 5 | 97* | -11 | 8
Cn1c(CCNC(=O)OC(C)(C)C)n[nH]c1=S | 10 | 2 | 95* | 79* | 0
COc1cc(/C=N/NC(=O)CCc2ccccc2)ccc1O | 2 | -2 | 99* | 12 | -2
Cc1ccc(C(=O)CSc2nnnn2C(C)C)c(C)c1 | 17 | -1 | 31 | 35 | -14
Cc1csc(SCC(=O)Nc2ccc(Cl)cn2)n1 | 5 | 6 | 92* | 0 | 7
N#C/C(=C\c1cccnc1)C(=O)Nc1ccc(Cl)cc1 | 6 | 5 | 98* | 58 | 20
Cc1ccc(-n2c(CCC(=O)O)ccc2-c2cccs2)cc1C | -18 | -4 | . | 24 | 2
O=C(NCc1ccccc1F)C1CCCN1C(=O)Nc1ccc(Cl)cc1 (configuration not stated) | -16 | -8 | -1 | 15 | 4
O=C(N/N=C/c1sc(=O)[nH]c1-[n+]1ccccc1)c1ccccc1[O-] | 21 | 11 | 4 | 24 | 3
CN(C)C(=S)Nc1cccc(-c2n[nH]c(=S)o2)c1 | -4 | 5 | 60 | 36 | -4
O=C(NN1C(=O)/C(=C/c2ccc(O)c(O)c2)SC1=S)c1ccccc1 | -7 | 65* | 99* | 29 | 65*
CSC(=NC#N)N1CCN(c2ccc(Cl)cc2)CC1 | -6 | 4 | 97* | 55 | -2
CC1(C)Cc2ccccc2C(NNC(=O)c2ccc(Br)o2)=N1 | 10 | 0 | . | 30 | 5
COc1cc(C(c2nnnn2C(C)(C)C)N2CCN(c3nc4ccccc4s3)CC2)ccc1O (configuration not stated) | 2 | 3 | 6 | 61* | 18
O=C(CSc1nccc(=O)[nH]1)Nc1ccc(F)c(Cl)c1 | -6 | 6 | 100* | 10 | 2
CN1CCN(C(=O)CCNC(=O)Cn2ccc3ccccc3c2=O)CC1 | 7 | 6 | -11 | 0 | 2
O=C(CSc1ccc2nnc(-c3ccccn3)n2n1)Nc1ccccc1F | -5 | 3 | -17 | 22 | 10
Cc1ccc(-c2n[nH]c(=S)n2/N=C/c2c(C)[nH]n(-c3ccccc3)c2=O)cc1 | -3 | 21 | 98* | 54 | 19
